Data as given in PubChem BioAssay (Tox21).
Records with an inconclusive call do not appear. Activity calls are given as the source filed them. Unless noted, calls come from the whole dose curve; as a rule, active = well fitted curve in the direction sought with a large enough effect in the repeat runs; inconclusive = weak or mixed curves; inactive = no such curve, though single readings can be large; an effect the other way counts as inactive or inconclusive.

Assays:
[1] = A CellTox Green Cytotoxicity Assay to monitor cytotoxicity in HepG2 cells - 16 hour (AID 1224876); note: nearly all actives have a fitted effect of over 45% in size
Method in brief: (§1)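 Nonlytic assay: viable cells exclude the dye, so fluorescence scales with cell death. HepG2 at 600 cells/well, compounds added after 5 h, signal read across 40 h.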

[2] = qHTS RealTime-Glo MT Cell Viability Assay in HepG2 cells - 32 hour (AID 1224877); note: nearly all actives have a fitted effect of over 55% in size
Method in brief: (§2)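 Cells + NanoLuc/prosubstrate dispensed (600 cells/well) → 5 h at 37 C/5% CO2 → compounds in DMSO transferred → 40 h incubation at 37 C, luminescence read at 0, 8, 16, 24, 32, 40 h.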

[3] = A CellTox Green Cytotoxicity Assay to monitor cytotoxicity in HepG2 cells - 24 hour (AID 1224878); note: nearly all actives have a fitted effect of over 45% in size
Method in brief: as §1

[4] = A CellTox Green Cytotoxicity Assay to monitor cytotoxicity in HepG2 cells - 40 hour (AID 1224879); note: nearly all actives have a fitted effect of over 40% in size
Method in brief: as §1

[5] = A CellTox Green Cytotoxicity Assay to monitor cytotoxicity in HEK293 cells - 32 hour (AID 1224881); note: nearly all actives have a fitted effect of over 40% in size
Method in brief: (§3)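 Seeding of HEK293 cells together with cytotoxicity dye preceded a 5 h incubation at 37 C/5% CO2. Test compounds in DMSO were then added and fluorescence monitored across 40 h.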

[6] = A CellTox Green Cytotoxicity Assay to monitor cytotoxicity in HepG2 cells - 32 hour (AID 1224883); note: nearly all actives have a fitted effect of over 50% in size
Method in brief: as §1

[7] = qHTS RealTime-Glo MT Cell Viability Assay in HepG2 cells - 16 hour (AID 1224885); note: nearly all actives have a fitted effect of over 50% in size
Method in brief: as §2

[8] = qHTS RealTime-Glo MT Cell Viability Assay in HEK293 cells - 24 hour (AID 1224886); note: top concentration of the series differs between compounds; nearly all actives have a fitted effect of over 50% in size
Method in brief: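 Tox21 10K qHTS, HEK293, 600 cells/well, RealTime-Glo reagent co-dispensed with cells; 5 h preincubation, compound by pintool, 37 C, luminescence at 0–40 h.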

[9] = A CellTox Green Cytotoxicity Assay to monitor cytotoxicity in HEK293 cells - 16 hour (AID 1224888); note: nearly all actives have a fitted effect of over 35% in size
Method in brief: as §3

[10] = qHTS RealTime-Glo MT Cell Viability Assay in HepG2 cells - 0 hour (AID 1224889); note: nearly all actives have a fitted effect of over 50% in size
Method in brief: as §2

[11] = A CellTox Green Cytotoxicity Assay to monitor cytotoxicity in HepG2 cells - 8 hour (AID 1224890); note: nearly all actives have a fitted effect of over 45% in size
Method in brief: as §1

[12] = qHTS assay to identify small molecule antagonists of the estrogen receptor alpha (ER-alpha) signaling pathway using the BG1 cell line in the presence of 0.1 nM 17-beta-estradiol - cell viability counter screen (AID 1259241); note: nearly all actives have a fitted effect of over 40% in size
Method in brief: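 Cells were plated and left 24 hr, compounds in DMSO were pinned in, 17beta-estradiol was added to 0.1 nM final, and after 22 hr CellTiter-Fluor reagent was added for 30 min before fluorescence was read.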

[13] = qHTS assay to identify small molecule antagonists of the androgen receptor (AR) signaling pathway using the MDA cell line in the presence of 0.5 nM R1881 - cell viability counter screen (AID 1259242); note: nearly all actives have a fitted effect of over 45% in size
Method in brief: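 R1881 at 0.5 nM final stimulated MDA-kb2 cells during 16 hr compound treatment at 37C. Cytotoxicity read: CellTiter-Fluor fluorescence after 30 min.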

[14] = molecular target: Estrogen receptor (Homo sapiens) (UniProt P03372); assay: qHTS assay to identify small molecule antagonists of the estrogen receptor alpha (ER-alpha) signaling pathway using the BG1 cell line in the presence of 0.1 nM 17-beta-estradiol (AID 1259244); note: nearly all actives have a fitted effect of over 50% in size
Estrogen receptor (Homo sapiens), sequence (P03372 whole entry, looked up): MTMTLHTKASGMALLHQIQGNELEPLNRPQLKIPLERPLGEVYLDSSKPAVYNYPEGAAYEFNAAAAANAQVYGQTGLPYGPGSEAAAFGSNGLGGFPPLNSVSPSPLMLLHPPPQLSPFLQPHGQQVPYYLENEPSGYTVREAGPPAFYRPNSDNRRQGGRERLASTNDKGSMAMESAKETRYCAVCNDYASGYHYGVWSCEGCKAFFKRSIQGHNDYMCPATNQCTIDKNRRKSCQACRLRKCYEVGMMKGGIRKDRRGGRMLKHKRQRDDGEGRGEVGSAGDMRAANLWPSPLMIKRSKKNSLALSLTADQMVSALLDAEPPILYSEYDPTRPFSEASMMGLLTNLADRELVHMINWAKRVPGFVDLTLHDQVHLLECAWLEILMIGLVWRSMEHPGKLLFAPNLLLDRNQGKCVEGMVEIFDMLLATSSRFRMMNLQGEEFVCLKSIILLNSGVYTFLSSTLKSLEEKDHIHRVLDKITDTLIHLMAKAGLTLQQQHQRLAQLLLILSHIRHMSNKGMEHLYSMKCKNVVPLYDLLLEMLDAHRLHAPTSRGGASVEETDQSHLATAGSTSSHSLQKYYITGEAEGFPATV
Method in brief: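 VM7Luc4E2; 4xERE-luciferase; 0.1 nM E2 final; 22 h co-incubation, 37C; ONE-Glo luminescence after 30 min at room temperature.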

[15] = qHTS RealTime-Glo MT Cell Viability Assay in HEK293 cells - 0 hour (AID 1224880)
Method in brief: (§4)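 Tox21 screen in HEK293 using RealTime-Glo MT chemistry, with cells and reagent co-dispensed. Luminescence proportional to viable cell number was captured at intervals during 40 h compound exposure at 37 C.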

[16] = A CellTox Green Cytotoxicity Assay to monitor cytotoxicity in HepG2 cells - 0 hour (AID 1224882); note: nearly all actives have a fitted effect of over 35% in size
Method in brief: as §1

[17] = A CellTox Green Cytotoxicity Assay to monitor cytotoxicity in HEK293 cells - 8 hour (AID 1224884); note: nearly all actives have a fitted effect of over 35% in size
Method in brief: as §3

[18] = qHTS RealTime-Glo MT Cell Viability Assay in HEK293 cells - 8 hour (AID 1224887)
Method in brief: as §4

[19] = molecular target: Androgen receptor (Homo sapiens) (UniProt P10275); assay: qHTS assay to identify small molecule antagonists of the androgen receptor (AR) signaling pathway using the MDA cell line in the presence of 0.5 nM R1881 (AID 1259243); note: nearly all actives have a fitted effect of over 50% in size
Androgen receptor (Homo sapiens), sequence (P10275 whole entry, looked up): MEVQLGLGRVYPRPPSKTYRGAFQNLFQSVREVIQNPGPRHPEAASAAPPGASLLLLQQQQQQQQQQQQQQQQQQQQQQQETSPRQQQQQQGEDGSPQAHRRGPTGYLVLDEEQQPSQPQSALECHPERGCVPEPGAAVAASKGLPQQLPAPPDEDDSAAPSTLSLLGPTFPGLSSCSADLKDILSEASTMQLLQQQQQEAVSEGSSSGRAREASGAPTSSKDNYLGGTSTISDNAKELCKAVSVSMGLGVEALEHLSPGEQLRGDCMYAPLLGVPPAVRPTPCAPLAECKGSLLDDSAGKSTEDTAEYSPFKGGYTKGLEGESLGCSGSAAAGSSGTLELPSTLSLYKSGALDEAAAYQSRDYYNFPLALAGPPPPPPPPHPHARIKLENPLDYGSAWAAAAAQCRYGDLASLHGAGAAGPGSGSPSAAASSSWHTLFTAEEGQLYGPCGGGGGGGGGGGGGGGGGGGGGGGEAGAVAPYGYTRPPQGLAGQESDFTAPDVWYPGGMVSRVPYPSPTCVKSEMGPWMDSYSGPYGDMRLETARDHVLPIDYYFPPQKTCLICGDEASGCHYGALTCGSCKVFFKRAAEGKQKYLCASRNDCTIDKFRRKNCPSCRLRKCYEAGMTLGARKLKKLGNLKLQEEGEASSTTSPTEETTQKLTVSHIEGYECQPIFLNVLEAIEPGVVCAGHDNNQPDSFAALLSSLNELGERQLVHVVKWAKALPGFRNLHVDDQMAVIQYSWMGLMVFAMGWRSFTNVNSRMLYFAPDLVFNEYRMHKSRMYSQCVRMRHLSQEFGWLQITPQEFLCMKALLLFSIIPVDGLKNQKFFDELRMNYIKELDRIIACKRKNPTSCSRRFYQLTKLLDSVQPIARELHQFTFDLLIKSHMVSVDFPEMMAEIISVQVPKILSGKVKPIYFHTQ
Method in brief: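 We exposed MDA-kb2 cells to compounds under 0.5 nM R1881 stimulation for 16 hr at 37C and quantified MMTV-driven luciferase by luminescence.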

[20] = qHTS assay to identify small molecule phospholipidosis (PLD) inducers (AID 1259344; active = well fitted curve in the direction sought with a large enough effect; an effect the other way counts as inactive or inconclusive)
Method in brief: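 Phospholipidosis is scored by imaging LipidTOX-stained pits in HepG2 cells exposed to compound for 24 h at 37 C; pit counts and integrated intensities per well and per cell serve as outputs.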

Measured: Potency

CCCCCCCCCCOC(C)=O
not listed: [15] | [16] | [17] | [18] | [19] | [20]
inactive: all other assays above

OC[C@@H](O)C(O)[C@@H](O)CO (stereo not given in full)
not listed: [4] | [14] | [19] | [20]
inactive: all other assays above

COC(C)(OC)OC
not listed: [16] | [17] | [20]
inactive: all other assays above

CN1CCOC(c2ccccc2)c2ccccc2C1 (stereo not given)
not listed: [6] | [14] | [16] | [19]
inactive: all other assays above

Cc1cccc(Cl)c1
not listed: [14] | [16] | [18] | [19] | [20]
inactive: all other assays above

CCCCCCCCCCCCCBr
not listed: [6] | [8] | [14] | [15] | [16] | [18] | [19] | [20]
inactive: all other assays above

CC(C)c1ccc(C=O)cc1
not listed: [4] | [14] | [19] | [20]
inactive: all other assays above

COC(=O)c1cc(Cl)cc(Cl)c1
not listed: [16] | [17] | [20]
inactive: all other assays above

Cc1c(C(=O)c2c[nH]n(C)c2=O)ccc(S(C)(=O)=O)c1C1=NOCC1
not listed: [16] | [18] | [20]
inactive: all other assays above

Cc1c(NC(=O)c2cccnc2)c(=O)n(-c2ccccc2)n1C
not listed: [16] | [19]
inactive: all other assays above

CCC[C@@H]1C[C@@H](C(=O)N[C@@H]([C@H]2O[C@H](SC)[C@H](O)[C@@H](O)[C@H]2O)[C@@H](C)O)N(C)C1
not listed: [4] | [19]
inactive: all other assays above

C[C@@H](O)C(=O)O
not listed: [4] | [14] | [16] | [19] | [20]
inactive: all other assays above

CCC(C)OC(C)CC (stereo not given)
not listed: [2] | [19] | [20]
inactive: all other assays above

COc1cc(/C=C/C(N)=O)cc(OC)c1OC
not listed: [4] | [18] | [20]
inactive: all other assays above

CC(C)CCOC(=O)c1ccccc1
not listed: [2] | [14] | [19] | [20]
inactive: all other assays above

CCCc1ccc(O)cc1
not listed: [3] | [4] | [6] | [11] | [19] | [20]
inactive: all other assays above
